Data reported in the supplement of paper PMC11732987, “Enantioselective OTUD7B fragment discovery through chemoproteomics screening and high-throughput optimisation” (Communications Chemistry, 2025).

Columns and labels:
Assay in all cases: log2 ratio of Biotin-Ahx-Ub-VS probe labelling (compound/DMSO); higher = less target engagement, active = hit call of the paper (q ≤ 0.05, log2 ratio ≤ -1)
Conditions in all cases: treatment time: 3 h
[1] = compound: CCC1N(CCc2sccc12)C(=O)CCl
How it was run: (§1)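 Compound at 50 or 200 µM, or DMSO, was applied for 3 h in triplicate to HEK293T lysate (495 µg per sample, Tris/CHAPS/IGEPAL buffer with protease inhibitors), after which Biotin-Ahx-Ub-VS was added at 0.5 µM final for 1 h. The labelled DUBs were pulled down with NeutrAvidin, digested with LysC and trypsin, and run by diaPASEF LC-MS/MS. Ratios are averaged base-two logs of compound over DMSO from median-normalised label-free quantities by unpaired t-test, counting only proteins with at least 2 unique peptides.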

[2] = compound: CN1c2ccccc2C(CS1(=O)=O)NC(=O)CCl
How it was run: as §1

[3] = compound: Cl.ClCC(=O)N1CCc2ncncc2C1
How it was run: as §1

[4] = compound: Cl.Cn1ncc2C(CCCc12)NC(=O)CCl
How it was run: as §1

[5] = compound: ClCC(=O)NC1CCOc2ccccc12
How it was run: as §1

[6] = compound: ClCC(=O)NC1CCCc2ccccc12
How it was run: (§2)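 These values are averaged ratios of compound to vehicle, tested by unpaired t-test. HEK293T lysate (495 µg per sample) was preincubated in triplicate with compound across a concentration series or vehicle for 3 h and then with Biotin-Ahx-Ub-VS at 0.5 µM final for 1 h. Deubiquitinases carrying the probe were NeutrAvidin-enriched, digested with LysC and trypsin, and measured by diaPASEF LC-MS/MS. Ratios are expressed as log2 from global-median-normalised Spectronaut label-free quantities, and only proteins with two or more unique peptides were included.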

[7] = compound: ClCC(=O)N[C@@H]1CCCc2ccccc12
How it was run: as §2

[8] = compound: ClCC(=O)N[C@H]1CCCc2ccccc12
How it was run: as §2

[9] = compound: CCC1N(CCc2cc(OC)c(Cl)cc12)C(=O)CCl
How it was run: as §1

[10] = compound: CCCC1N(CCc2cc(OC)c(OC)cc12)C(=O)CCl
How it was run: as §1

Measured: log2 ratio of Biotin-Ahx-Ub-VS probe labelling

OTUD4 (UniProt Q01804)
Sequence of UniProt Q01804 (Q01804 whole entry): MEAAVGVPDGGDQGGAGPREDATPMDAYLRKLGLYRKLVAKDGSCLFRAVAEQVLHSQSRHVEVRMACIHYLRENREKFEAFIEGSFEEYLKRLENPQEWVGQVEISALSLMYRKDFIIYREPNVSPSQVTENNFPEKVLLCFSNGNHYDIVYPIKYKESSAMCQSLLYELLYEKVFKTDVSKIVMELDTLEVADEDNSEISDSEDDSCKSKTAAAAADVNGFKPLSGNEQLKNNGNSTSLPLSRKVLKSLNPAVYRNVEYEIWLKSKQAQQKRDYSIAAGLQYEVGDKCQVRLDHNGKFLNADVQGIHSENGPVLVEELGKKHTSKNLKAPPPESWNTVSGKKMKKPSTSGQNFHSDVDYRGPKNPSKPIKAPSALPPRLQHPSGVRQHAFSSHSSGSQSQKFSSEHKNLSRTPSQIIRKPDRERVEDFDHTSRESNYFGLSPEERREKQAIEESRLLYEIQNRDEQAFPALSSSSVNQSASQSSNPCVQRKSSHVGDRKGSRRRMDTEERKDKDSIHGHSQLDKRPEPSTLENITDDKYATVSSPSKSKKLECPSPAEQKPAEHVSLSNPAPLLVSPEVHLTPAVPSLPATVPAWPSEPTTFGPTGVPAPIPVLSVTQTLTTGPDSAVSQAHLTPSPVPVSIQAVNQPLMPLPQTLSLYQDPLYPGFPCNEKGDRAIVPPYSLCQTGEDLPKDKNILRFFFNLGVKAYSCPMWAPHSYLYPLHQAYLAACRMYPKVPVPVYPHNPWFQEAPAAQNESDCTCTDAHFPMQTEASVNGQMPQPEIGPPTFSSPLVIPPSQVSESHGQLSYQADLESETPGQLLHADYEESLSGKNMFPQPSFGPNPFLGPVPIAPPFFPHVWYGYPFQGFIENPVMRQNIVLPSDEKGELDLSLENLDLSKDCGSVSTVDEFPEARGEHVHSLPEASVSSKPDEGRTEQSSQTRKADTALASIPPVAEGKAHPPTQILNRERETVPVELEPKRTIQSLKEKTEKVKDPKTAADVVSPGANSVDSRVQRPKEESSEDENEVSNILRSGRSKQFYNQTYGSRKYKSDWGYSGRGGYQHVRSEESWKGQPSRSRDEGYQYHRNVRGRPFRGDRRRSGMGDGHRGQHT
active: [2]; compound concentration: 200uM -1.51 | [4]; compound concentration: 200uM -1.46 | [5]; compound concentration: 200uM -1.33 | [6]; compound concentration: 50uM -1.21 | [6]; compound concentration: 100uM -1.92 | [6]; compound concentration: 200uM -2.86 | [7]; compound concentration: 100uM -1.39 | [7]; compound concentration: 200uM -2.13 | [8]; compound concentration: 50uM -1.41 | [8]; compound concentration: 100uM -2.07 | [8]; compound concentration: 200uM -2.61 | [9]; compound concentration: 200uM -1.4
inactive: [1]; compound concentration: 50uM -0.293 | [1]; compound concentration: 200uM -0.576 | [2]; compound concentration: 50uM -0.595 | [3]; compound concentration: 50uM -0.152 | [3]; compound concentration: 200uM -0.671 | [4]; compound concentration: 50uM -0.813 | [5]; compound concentration: 50uM -0.624 | [6]; compound concentration: 0.78uM -0.158 | [6]; compound concentration: 1.56uM -0.085 | [6]; compound concentration: 3.13uM -0.223 | [6]; compound concentration: 6.25uM -0.319 | [6]; compound concentration: 12.5uM -0.411 | [6]; compound concentration: 25uM -0.655 | [7]; compound concentration: 0.78uM -0.206 | [7]; compound concentration: 1.56uM -0.14 | [7]; compound concentration: 3.13uM -0.152 | [7]; compound concentration: 6.25uM -0.172 | [7]; compound concentration: 12.5uM -0.352 | [7]; compound concentration: 25uM -0.535 | [7]; compound concentration: 50uM -0.958 | [8]; compound concentration: 0.78uM -0.176 | [8]; compound concentration: 1.56uM -0.178 | [8]; compound concentration: 3.13uM -0.176 | [8]; compound concentration: 6.25uM -0.252 | [8]; compound concentration: 12.5uM -0.529 | [8]; compound concentration: 25uM -0.893 | [9]; compound concentration: 50uM -0.491 | [10]; compound concentration: 50uM -0.395 | [10]; compound concentration: 200uM -0.505

UniProt O00487
Sequence of UniProt O00487 (O00487 whole entry): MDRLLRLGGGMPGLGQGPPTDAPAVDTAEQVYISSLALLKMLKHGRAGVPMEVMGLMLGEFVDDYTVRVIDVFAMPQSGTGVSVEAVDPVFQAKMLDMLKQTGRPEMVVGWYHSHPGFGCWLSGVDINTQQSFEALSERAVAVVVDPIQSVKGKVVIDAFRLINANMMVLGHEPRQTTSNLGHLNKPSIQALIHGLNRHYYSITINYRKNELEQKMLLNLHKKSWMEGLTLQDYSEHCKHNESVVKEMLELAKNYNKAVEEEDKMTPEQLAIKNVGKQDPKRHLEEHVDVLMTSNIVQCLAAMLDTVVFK
inactive: [1]; compound concentration: 50uM -0.193 | [1]; compound concentration: 200uM -0.218 | [2]; compound concentration: 50uM -0.0425 | [2]; compound concentration: 200uM -0.0779 | [3]; compound concentration: 50uM 0.107 | [3]; compound concentration: 200uM -0.106 | [4]; compound concentration: 50uM -0.124 | [4]; compound concentration: 200uM -0.336 | [5]; compound concentration: 50uM 0.217 | [5]; compound concentration: 200uM -0.351 | [6]; compound concentration: 0.78uM -0.644 | [6]; compound concentration: 1.56uM -0.964 | [6]; compound concentration: 3.13uM -0.768 | [6]; compound concentration: 6.25uM -0.916 | [6]; compound concentration: 12.5uM -0.0532 | [6]; compound concentration: 25uM -1.08 | [6]; compound concentration: 50uM -1.09 | [6]; compound concentration: 100uM -0.828 | [6]; compound concentration: 200uM -0.122 | [7]; compound concentration: 0.78uM -0.274 | [7]; compound concentration: 1.56uM -0.457 | [7]; compound concentration: 3.13uM -0.399 | [7]; compound concentration: 6.25uM -0.508 | [7]; compound concentration: 12.5uM -0.515 | [7]; compound concentration: 25uM -0.563 | [7]; compound concentration: 50uM -0.92 | [7]; compound concentration: 100uM 0.108 | [7]; compound concentration: 200uM -0.319 | [8]; compound concentration: 0.78uM -0.768 | [8]; compound concentration: 1.56uM -0.631 | [8]; compound concentration: 3.13uM -0.859 | [8]; compound concentration: 6.25uM -0.646 | [8]; compound concentration: 12.5uM 0.00923 | [8]; compound concentration: 25uM -0.657 | [8]; compound concentration: 50uM -0.0791 | [8]; compound concentration: 100uM -0.905 | [8]; compound concentration: 200uM -0.369 | [9]; compound concentration: 50uM 0.0571 | [9]; compound concentration: 200uM 0.132 | [10]; compound concentration: 50uM 0.000271 | [10]; compound concentration: 200uM -0.108
